From PubChem
This is a sample that favours compounds with a hit; in the whole collection about 4.1% have one here.
Anthrax LF prot = anthrax lethal factor protease inhibition. P15917. multiplex microsphere protease cleavage assay, LF. inhibition, % at 10 µM. 360,000 compounds, 0.12% hits; note: plate controls were buffer without enzyme for full effect and enzyme alone for no effect
BoNT-A LC inh2 = blocks Botulinum neurotoxin A light chain protease | multiplex microsphere protease substrate cleavage, flow cytometry | inhibition, % at 10 µM | 360,000 compounds, 0.17% hits; note: plate controls were buffer without enzyme for full effect and enzyme alone for no effect
VHR inh abs = inhibitors of human VHR1 phosphatase (DUSP3); recombinant VHR phosphatase, pNPP absorbance; inhibition, % at 13.3 µM; 290,000 compounds, 0.52% hits; P51452; in the data active = inhibition above about 50%
Target sequence (P51452 whole entry, looked up): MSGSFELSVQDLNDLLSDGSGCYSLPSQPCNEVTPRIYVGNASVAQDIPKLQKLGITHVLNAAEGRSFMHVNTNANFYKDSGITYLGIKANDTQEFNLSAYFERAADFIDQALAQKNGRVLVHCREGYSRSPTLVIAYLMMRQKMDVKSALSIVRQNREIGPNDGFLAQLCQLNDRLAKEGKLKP
BoNT-F LC inh = BoNT F light chain protease inhibition. Multiplex microsphere protease cleavage assay, flow cytometry. inhibition, % at 10 µM. 360,000 compounds, 0.22% hits; in the data active = inhibition above about 35%, passing the limit was not always enough; inconclusive = no clear call, values can overlap the other calls; note: plate controls were buffer without enzyme for full effect and enzyme alone for no effect
Autofluor counter = counter-screen for toxin protease inhibitors: compound fluorescence | compound autofluorescence counterscreen, microsphere flow cytometry; active compounds read high | fluorescence intensity (no concentration beside the values) | 360,000 compounds, 3.1% hits; in the data active = fluorescence intensity above about 16000; inconclusive = no clear call, values can overlap the other calls
MazEF act = MazEF (E. coli) toxin RNase activation. AID 504720. FAM/BHQ RNA-DNA oligo cleavage fluorescence, 5 h. activation, % at 20 µM. P0AE70. 350,000 compounds, 0.32% hits; in the data active = activation above about 50%
Target sequence (P0AE70 whole entry, looked up): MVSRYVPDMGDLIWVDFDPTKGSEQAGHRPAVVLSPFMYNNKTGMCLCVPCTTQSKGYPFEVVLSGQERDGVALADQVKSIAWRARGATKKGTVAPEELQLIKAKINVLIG
* = called active by the depositor; ? = inconclusive; . = no result shown. Cut-off read from the data, not from the text of the source, unless noted: active = inhibition above about 30%; inconclusive = no clear call, values can overlap the other calls; inactive = below that.

SMILES	Anthrax LF prot	BoNT-A LC inh2	VHR inh abs	BoNT-F LC inh	Autofluor counter	MazEF act
CCC(C)n1c(C)cc(=O)n1C(C)CC (stereo not drawn)	-1.7	0.0	.	-13.3	3762	8.4
CNC(=S)NNC(=O)c1sccc1C	-0.4	0.7	4.6	1.3	2048	0.8
Cn1c(=O)cc(OCC(=O)NCCCN2CCN(c3ccccc3F)CC2)c2ccccc21	-0.4	4.2	0.0	8.2	20602*	0.5
Cc1cc(C)c2nc(-c3cccc(Cl)c3)c(C)c(C(=O)N3CCOCC3)c2c1	-1.8	0.4	22.5	-5.2	4217	-3.0
CCCCNC(=S)N(C)/N=C/c1c(F)c(F)c(F)c(F)c1F	-0.8	0.3	-7.9	9.7	2090	1.0
COc1ccccc1-n1c(-c2ccoc2)nc2ccccc2c1=O	-3.3	-0.4	11.3	-10.4	2217	4.8
CCOCCCNC(=O)c1ccc2c(=O)n(CCCOCC)c(=S)[nH]c2c1	-1.9	-2.1	37.4	-1.9	4089	2.5
CCOc1cc([C@@H]2C[C@H]3CN(c4ccccc4)C(=O)[C@]34CCCN24)ccc1OC	1.8	-4.7	-16.8	25.0	22393*	-16.1
O=C(COC(=O)CC12CC3CC(CC(C3)C1)C2)Nc1ncc(Cl)cc1Cl	-2.4	-3.4	-26.8	-6.2	24856*	-9.5
O=C(CSc1nnc(-c2cccs2)n1-c1ccccc1)N1CCCC1	-1.5	-3.1	13.0	-3.3	21472*	5.2
COc1ccc(N(CC(=O)Nc2cccc(C)c2C)S(=O)(=O)c2c(C)[nH]c(=O)[nH]c2=O)cc1	-4.8	0.1	-11.7	-1.9	4166	1.1
CCOC(=O)c1ccc(S(=O)(=O)Nc2cc(C(C)(C)C)no2)cc1	-2.0	-1.6	-1.3	-0.3	24179*	3.5
CC(C)C[C@H]1CN=C(Nc2ccccc2)N1CC1CCC1	-4.0	0.3	12.7	-7.7	3589	3.3
COCCNC(=O)c1cc(-c2cccnc2)nc2ccc(Br)cc12	-0.8	0.7	30.5	1.0	23362*	-4.4
Cc1nn(CC(O)c2ccccc2)c(C)c1Br (stereo not drawn)	-0.4	-1.5	-4.1	-0.4	21421*	3.2
CSc1ncccc1C(=O)N1CCN(S(=O)(=O)c2ccc(C)cc2)CC1	-18.2	-1.8	25.9	-1.7	3802	3.1
CCCN(C)C1CN(Cc2cn(Cc3cccc(C(F)(F)F)c3)nn2)S(=O)(=O)C1 (stereo not drawn)	-12.9	-0.4	.	-4.4	4597	.
CN(CC(=O)N1CCCC1)S(=O)(=O)c1cc(Cl)ccc1Cl	-0.3	?	-14.8	-6.4	22425*	-5.7
O=C(c1ccc(S(=O)(=O)N2CCCC2)cc1)N(c1ccc(F)cc1)C1C=CS(=O)(=O)C1 (stereo not drawn)	-0.5	0.9	7.7	0.3	5381	-0.5
C[C@@H]1CN([C@@H](C)CO)C(=O)CCCn2nncc2CO[C@@H]1CN(C)C(=O)Nc1ccc(N2CCN(C)CC2)cc1	-3.7	-0.4	.	0.4	3742	3.5
Cc1cc(=O)[nH]c(SC/C=C/c2ccccc2)n1	-5.3	-6.7	6.1	-8.3	17675*	-4.8
CCOC(=O)N(CC)c1ccc(C(O)(C(=O)OCC)C(F)(F)F)cc1 (stereo not drawn)	-0.3	-0.6	15.4	-23.6	4818	2.9
CC1=CC(C)(C)N2C(=O)C3(SCC(=O)N3c3ccc(O)cc3)c3cc(C)cc1c32 (stereo not drawn)	-4.1	3.2	-6.0	3.3	20630*	1.7
CCN1CCCC1CNC(=O)C1CCN(Cc2nc(-c3cccc(Br)c3)oc2C)CC1 (stereo not drawn)	-2.3	1.9	44.3	4.1	18142*	2.8
O=P(Nc1ccccc1)(Nc1ccccc1)Oc1ccc(Cl)cc1	-1.1	0.3	-16.4	0.1	23234*	-1.4
SMILES	Anthrax LF prot	BoNT-A LC inh2	VHR inh abs	BoNT-F LC inh	Autofluor counter	MazEF act
COc1cc(CNCCNC(=O)c2nonc2N)ccc1OCc1ccc(Cl)nc1	-1.5	0.3	9.5	-8.6	2271	5.2
O=C(CN1CCN(C(=O)c2ccco2)CC1)Nc1cc(S(=O)(=O)N2CCCC2)ccc1Cl	-1.6	-1.1	.	-11.6	4737	6.0
CCOC(=O)CN1N=C(c2ccc(C)cc2)CCC1=O	-3.2	0.8	48.7	-13.0	3187	-0.6
O=C(COC(=O)c1cn(-c2ccccc2)nc1-c1ccccc1)c1cccc([N+](=O)[O-])c1	-4.7	-0.6	9.7	-5.2	16553*	6.2
COC(=O)C12OCC34C(CC5C(C)=C(O)C(=O)CC5(C)C3C(O)C1O)OC(=O)C(OC(=O)C=C(C)C)C24 (stereo not drawn)	3.6	0.0	.	2.8	3902	-1.0
Cc1ccc(CNc2ncc(-c3ccc4c(c3)OCO4)n2C)cc1	-3.8	0.6	-6.2	0.8	22743*	9.6
Cc1ccccc1OCC(O)Cn1c(SC(C)C)nc2c1c(=O)[nH]c(=O)n2C (stereo not drawn)	0.7	0.1	-6.5	-0.1	5939	6.1
Cc1[nH]c(=O)[nH]c1C(=O)CCCCC(=O)OCC(=O)Nc1ccccn1	-1.0	9.2	25.0	69.9*	4438	15.3
O=C(O)c1cccc(NS(=O)(=O)c2ccc3c(c2)OCCCO3)c1	2.0	0.0	-0.2	-1.5	4190	5.4
Cc1nc(NC(=O)c2cc3c(s2)CCCCC3)sc1C(=O)N(C)C	0.0	0.5	-0.2	9.1	10711	5.5
Cc1cccc(C(=O)OC(C)C(=O)N2CCc3ccccc3C2)c1C (stereo not drawn)	-2.0	2.3	.	-4.5	5552	-0.7
Cc1ncsc1C(=O)N1N=C2/C(=C/c3ccc(N4CCOCC4)cc3)CCCC2C1c1ccc(N2CCOCC2)cc1 (stereo not drawn)	-3.7	-2.3	20.0	-3.8	24267*	-76.9
CC(C)N(CCCNC(=O)C1CCN(C(=O)c2cc3sccc3n2C)CC1)Cc1ccccc1	-3.4	0.8	1.3	-0.6	4389	7.2
Cc1ccccc1C(=O)NC1CCN(CC(=O)Nc2nccs2)CC1	-0.6	?	22.7	0.4	20345*	-1.9
Cc1ccc(Cn2nnc(C(=O)Nc3cccc(C)c3C)c2N)cc1	1.0	?	9.7	2.2	19408*	0.1
COc1ccc2c(c1)C1=NN(/C(C)=C/C(C)=O)C(c3ccc(F)cc3)C1CC2 (stereo not drawn)	1.4	0.5	-6.9	9.5	15484	-2.9
CC(C)CN(C(=O)COC(=O)Cc1n[nH]c(=O)c2ccccc12)C1CCS(=O)(=O)C1 (stereo not drawn)	0.2	?	10.8	0.9	21604*	6.4
CCCCC(NC(=O)Cc1c(C)c2cc3c4c(oc3c(C)c2oc1=O)CCCC4)C(=O)O (stereo not drawn)	0.0	-1.8	52.0*	15.7	3449	-3.1
COc1ccccc1-c1noc2c1C(=O)NCC2	-0.8	0.0	.	-9.4	2912	5.7
O=C(COC(=O)c1cccnc1Cl)NC(=O)c1ccc(OC(F)F)cc1	-0.7	2.3	.	2.8	2880	8.1
CCc1ccc2c(c1)[C@]1(C(=O)N2)[C@@H]2C(=O)N(Cc3ccccc3)C(=O)[C@@H]2[C@@H]2CCCN21	-2.5	2.3	-15.6	4.5	21738*	-0.8
COc1ccc(-c2nc3ccc(C(=O)NCC(OC)OC)cc3nc2-c2ccc(OC)c(OC)c2)cc1OC	4.9	2.0	1.6	-1.5	3509	-3.2
C=CCn1c(SCC(=O)NC2CC2)nnc1-c1cccs1	1.8	1.1	6.5	-7.2	5315	1.9
CC(OC(=O)/C=C/c1ccco1)C(=O)NC1CCCCC1 (stereo not drawn)	-2.5	-0.3	.	8.0	4293	5.1
CCN(C(=O)CSc1nnc(-c2ccc(F)cc2)n1C)C1CCS(=O)(=O)C1 (stereo not drawn)	-2.0	-0.2	.	-8.0	3545	4.0
